Vaccinia inh = blocks a specific stage of Vaccinia orthopoxvirus infection, primary screen, cell-based, single point; Vaccinia-infected cells, mCherry/Venus stage reporter fluorescence; stronger effect = lower value; activity change (mCherry), % (concentration not given with the values); actives 0.01% (n = 89,000); in the data active means activity change below about -37%, passing the limit was not always enough; tested in A549 cells
* hit, by the source's call. The entries come from a sample that favours hits as a whole.

SMILES	Vaccinia inh
C[C@H](O)C#Cc1ccc2c(c1)O[C@H](CN(C)C(=O)c1ccccc1)[C@H](C)CN([C@@H](C)CO)S2(=O)=O	-1
C[C@@H]1CN([C@H](C)CO)S(=O)(=O)c2ccc(C#Cc3ccccn3)cc2O[C@H]1CN(C)C(=O)C1CC1	-1
O=C(NCC(F)(F)F)[C@H]1[C@H](CO)[C@H]2Cn3c(cccc3=O)[C@H]2N1C(=O)C1CCC1	17
CC(C)NC(=O)Nc1ccc2c(c1)C(=O)N(C)[C@@H]1CC[C@H](CC(=O)NCC3CCCCC3)O[C@H]1CO2	-7
O=C(C[C@H]1CC[C@H](NC(=O)C2CCOCC2)[C@@H](CO)O1)Nc1nccs1	0
CC(C)NC(=O)Nc1ccc2c(c1)C(=O)N([C@H](C)CO)C[C@@H](C)[C@@H](CN(C)C)O2	27
C[C@@H]1CCCCO[C@H](CN(C)C(=O)Nc2ccccc2)[C@@H](C)CN([C@H](C)CO)C(=O)c2cc(NC(=O)c3ccncc3)ccc2O1	4
CN(C)C(=O)c1ccc(-c2ccc3c(c2)[C@H]2[C@H](CCN2Cc2ccc4c(c2)OCO4)[C@@H](CO)N3)cc1	-22
COc1cccc(-c2ccc([C@@H]3[C@@H](CO)N4C(=O)CN(C(=O)CN5CCOCC5)C[C@H]34)cc2)c1	11
CO[C@H]1CN(C)C(=O)c2ccc(NC(=O)c3ccc(F)cc3)cc2OC[C@H](C)N(C(=O)c2ccc(F)cc2)C[C@@H]1C	-87*
CC(C)NC(=O)N1C[C@@H]2[C@H](c3ccccc31)[C@@H](CO)N2C(=O)Nc1cccc(F)c1	8
CO[C@H](CN(C)S(=O)(=O)c1cccc(Cl)c1)[C@H](C)CN([C@H](C)CO)S(=O)(=O)c1cccc(Cl)c1	-26
CCCNC(=O)C[C@@H]1CC[C@@H]2[C@H](COc3ccc(NC(=O)c4cccc(C(F)(F)F)c4)cc3C(=O)N2C)O1	10
C[C@@H]1CN([C@H](C)CO)C(=O)c2cc(-c3ccccc3)cnc2O[C@H]1CN(C)Cc1ccccc1	-27
COc1ccc(NC(=O)Nc2ccc3c(c2)[C@@H]2C[C@H](CC(=O)NC4CCCCC4)O[C@H](CO)[C@@H]2O3)cc1	-5
COc1ccc2c3c([nH]c2c1)[C@@H](CO)N(C(=O)Cc1ccccc1)CC31CCN(C(=O)Nc2ccccc2F)CC1	-27
COc1ccc(NC(=O)Nc2ccc3c(c2)C(=O)N([C@@H](C)CO)C[C@@H](C)[C@H](CN(C)C(=O)NC2CCCCC2)OCCCC[C@@H](C)O3)cc1	-16
CN(C)C(=O)c1ccc(-c2cccc(-c3nc(C(=O)NC4CCCC4)cc4c3[C@H](CCO)N([S@@](=O)C(C)(C)C)C4)c2)cc1	-36*
CO[C@H]1CN(C)C(=O)c2cc(NC(=O)C3CC3)ccc2OC[C@@H](C)N(Cc2cccc(F)c2)C[C@@H]1C	-21
C[C@@H]1CN([C@H](C)CO)C(=O)Cc2cc(NC(=O)Nc3ccc(F)cc3)ccc2O[C@@H]1CN(C)S(=O)(=O)c1ccccc1	13
O=C(NC[C@@H]1CC[C@@H]2[C@@H](CN2Cc2ccccc2F)O1)C1CC1	9

Screening data: PubChem, Broad Institute
